Measurements as given in PubChem BioAssay AID686997 (Broad Institute, 2013).
Potency and affinity values are given separately. The source made the active and inactive calls.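 How the source made its calls: active means compound lowering the viability signal whose fitted half-maximal dose is at most twice its top tested dose; inconclusive means flat curve with 30 to 70% inhibition, or poor fit; inactive means the rest.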

Test: PubChem AID 686997
Conditions: C. neoformans growth, alamar blue, 72 h (sorbitol counter-screen); series mostly up to 35 µM

| Structure (SMILES) | outcome |
| --- | --- |
| CO[C@H]1CN(C)C(=O)c2cc(NC(=O)C3CC3)ccc2OC[C@@H](C)N(Cc2cncnc2)C[C@H]1C | inactive |
| COc1ccccc1CNC(=S)NCc1ccc(Cl)cc1 | inactive |
| O=C(NC(=S)Nc1ccccc1N1CCCC1)c1ccc([N+](=O)[O-])cc1 | inactive |
| COC(=O)C1=C(C)N(Cc2ccccc2)C(=S)N[C@H]1c1cccc(F)c1 | inactive |
| Cc1cc(C(=O)NC(=S)Nc2ccccc2N2CCOCC2)ccc1[N+](=O)[O-] | inactive |
| CCc1ccc(C(=O)NC(=S)NCc2cccnc2)cc1 | inactive |
| O=C(Cc1ccccc1)N[C@H]1C=C[C@@H](CC(=O)N2CCOCC2)O[C@@H]1CO | inactive |
| CCc1ccc(C(C)NC(=S)NCc2ccc(F)cc2)cc1 (stereo not drawn) | inactive |
| Cc1ccc(C(=O)NC(=S)Nc2ccc(N3CCOCC3)cc2)cc1 | inactive |
| COc1ccccc1NC(=S)NCc1ccccc1Cl | inactive |
| COc1ccc(NC(=S)NCc2ccc(Cl)cc2)c(OC)c1 | inactive |
| CCOC(=O)NC(=S)Nc1ccc(C(C)(C)C)cc1 | inactive |
| Cc1ccc(C)c(NC(=O)C2(C)CCCN2C(=O)C(C)C)c1 (stereo not drawn) | inactive |
| O=C(NC(=S)Nc1ccc(Br)cc1)C1CCC1 | inactive |
| O=C(NC(=S)NCC1COc2ccccc2O1)c1ccc(Cl)cc1 (stereo not drawn) | inactive |
| CCCCN1C(=S)NC[C@@H]1Cc1ccccc1 | inactive |
| COc1ccccc1NC(=S)NCc1ccc(Cl)cc1 | inactive |

| Structure (SMILES) | outcome |
| --- | --- |
| S=C(NCc1ccccc1)NCC1COc2ccccc2O1 (stereo not drawn) | inactive |
| O=C(NC(=S)Nc1ccccc1N1CCCC1)c1ccccc1[N+](=O)[O-] | inactive |
| COc1ccc(CNC(=S)NCc2ccc(OC(C)C)cc2)cc1 | inactive |
| CCc1nc(N2CCCCC2C)c2oc3ccccc3c2n1 (stereo not drawn) | inactive |
| O=C(NC(=S)Nc1cc(Cl)ccc1N1CCOCC1)c1ccccc1[N+](=O)[O-] | inactive |
| O=C(NCCN1CCCCC1)[C@H]1N[C@H]2c3ccc(-c4ccncc4)c(=O)n3C[C@H]2[C@@H]1CO | inactive |
| Fc1ccccc1NC(=S)NN(Cc1ccccc1)c1ccccc1 | inactive |
| S=C(NCCCc1ccccc1)Nc1ccccc1 | inactive |
| O=C(NC(=S)Nc1cccc(F)c1)c1cccc([N+](=O)[O-])c1 | inactive |
| O=C(NC(=S)Nc1ccccc1N1CCOCC1)c1cccc([N+](=O)[O-])c1 | inactive |
| COc1cccc(NC(=S)NC(=O)Cc2ccc(Cl)cc2)c1 | inactive |
| CCCCNC(=S)N/N=C/c1ccc(C#N)cc1 | inactive |
| Fc1ccccc1NC(=S)NCCc1cccc(Cl)c1 | inactive |
| CC(C)CC1(C)N=C(c2ccccc2)C(=S)N1 (stereo not drawn) | inactive |
| COC(=O)C1=C(C)N(Cc2ccc(F)cc2)C(=S)NC1c1ccc(F)cc1 (stereo not drawn) | inactive |
| COC(=O)C1=C(C)N(CC(C)C)C(=S)NC1c1cccc(F)c1 (stereo not drawn) | inactive |
